We go through 36 molecules from PubChem BioAssay (NCI).

The subject of the experiment is HL-60(TB) leukemia. The experiment can be described thus: NCI-60 one-dose screen, 48 h (100 = growth as untreated, 0 = no growth, -100 = all killed). The following applies: 10 µM unless noted.

Compounds without any hit were thinned out: in the full panel of roughly 83,000, 20% have a hit.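 The endpoint reported here, percent growth, reads 100 for growth as untreated, 0 for no net growth and -100 for all cells dead.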 A number with no mark means an inactive call. Active and inactive are the calls of the source. The calls were made as follows: active = growth percent below 10; inactive = the rest.

Consider `CC(=O)OC[C@@]1(C)C2CC[C@]3(C)C(CC=C4C5CC(C)(C)CC[C@]5(C(=O)Nc5ccc(Br)cc5)CC[C@]43C)[C@@]2(C)C[C@@H](OC(C)=O)[C@@H]1OC(C)=O` (stereo partly specified), for which the growth was 32.3%.

Consider `O=C(O)CCCCCCCCCCN1C(=O)/C(=C/c2cnc(-c3ccccc3)s2)SC1=S`, for which the growth is 63.6%.

Consider `N#Cc1ccc(-c2nn(-c3ccc(C(=O)O)cc3)cc2CNc2cc(Cl)cc(Cl)c2)cc1`, for which the growth is 29.5%.

Regarding `COc1cc2c(c(OC)c1OC)C(=O)CC(c1cccc(NC(=O)c3cc(NC(=O)[C@H](C)N)ccc3Cl)c1)O2` (stereo partly specified), the growth was 2.28% (active).

As for `CC(=O)c1ccc2c(N)c(C(=O)Nc3ccc(C(F)(F)F)cc3)sc2n1`, the growth is 50%.

For `C#CCN(C)CCCOc1ccc(N(C)C(=O)c2cc(C(C)C)c(O)cc2O)cc1Cl`, the growth is -40.7% (active).

For the molecule `CCOc1ccccc1NC(=O)N/C(N)=N/c1nc2ccccc2s1`, the growth was -23.4% (active).

With `O=C(c1ccc(O)cc1)C1[C@H](c2ccccc2Br)[C@@H](c2ccccc2)NC12C(=O)Nc1ccc(Br)cc12` (stereo partly specified), the growth was 33.6%.

Regarding `O=C1Nc2cc(-c3ccc(NC(=O)c4cccs4)cc3)ccc2/C1=C/c1ccc[nH]1`, the growth is 90.9%.

`O=C1NC(=O)/C(=C/c2ccccc2OCc2cc3ccccc3nc2Cl)S1`: the growth was 99%.

Turning to `O=[N+]([O-])c1ccc(-c2nc(-c3ccccc3)c(-c3ccccc3)n2-c2ccc(S(=O)(=O)Nc3ncccn3)cc2)cc1`, the growth was 38.2%.

In the case of `C/C(=N\N=C\c1cc([N+](=O)[O-])ccc1Cl)c1ccc2c(c1)Nc1ccccc1S2`, the growth was 84.6%.

For the molecule `CC(=O)c1cc(C(=O)N2c3ccccc3Sc3ccccc32)n2ccc(C)cc12`, the growth was 33.3%.

As to `COc1ccccc1Nc1nnc(-c2c[nH]c3ccccc23)o1`, the growth is 2.38% (active).

In the case of `CC(=O)Oc1ccccc1C(=O)Oc1ccc(C(=O)/C=C/c2ccncc2)cc1`, the growth is 3.04% (active).

With `CC1=C(C(=O)OCc2ccccc2)C(c2c(O)cc(O)cc2O)n2c(nc3ccccc32)N1` (stereo unspecified), the growth is 27.2%.

`COc1c(F)ccc(C(=O)Nc2ccc3nc(NC(=O)C4CCCN(S(=O)(=O)C5CC5)C4)sc3c2)c1F` (stereo unspecified): the growth was 32.4%.

Take `O=C(NN1C(=O)/C(=C/C=C/c2ccc([N+](=O)[O-])o2)SC1=S)c1ccc([N+](=O)[O-])cc1`: the growth is -7.3% (active).

Consider `O=C(CSc1nc2c(c(=O)[nH]1)CCCC2)Nc1ccccc1C(=O)O`, for which the growth was 95.1%.

For the molecule `O=Cc1cncc(-c2ccc3ncnc(N4CCc5cc(F)c(Cl)cc54)c3c2)c1`, the growth was 44.3%.

For the molecule `NS(=O)(=O)c1ccc(NC(=O)CSc2ccc(-c3ccc(Cl)cc3)nn2)c(Br)c1`, the growth is 98%.

For the molecule `Cc1nc2sccn2c1-c1nnc(SCC(C)C)o1`, the growth is 93.2%.

With `CN1C(=O)/C(=C/c2ccco2)S/C1=N/c1nccs1`, the growth was 102%.

On to `Cc1c(C(=O)NNC(=O)c2ccc(Cl)cc2)nnn1-c1ccc(Cl)cc1`, for which the growth is 100%.

With `COc1ccc2[nH]c(O)c(N=Nc3nc(-c4ccc(Cl)cc4)cs3)c2c1`, the growth was 58%.

For `Nc1nc(Nc2ccc(Cl)cc2)n(Cc2cccc(Br)c2)n1`, the growth was -14.2% (active).

As to `Oc1ccc(/C=C2\CCCc3cc4ccc(O)cc4[o+]c32)c(O)c1`, the growth is 33.4%.

For `O=C(Nc1cc(Cl)cc(Cl)c1)Nc1cc(Cl)cc(Cl)c1`, the growth was -15.1% (active).

For `O=C(O)CCN1C(=O)/C(=C/C=C/c2ccc([N+](=O)[O-])o2)SC1=S`, the growth is -11% (active).

Consider `CC1=C(C(=O)c2ccccc2)C(c2ccc(-n3cncn3)cc2)n2c(nc3ccccc32)N1` (stereo unspecified), for which the growth is 86.9%.

Take `CC(C)Sc1nc(NC2CC2)c(C#N)c(-c2ccccc2)n1`: the growth was 98.1%.

In the case of `Cc1[nH]nc2ccc3nc(-c4cnn(CCO)c4)c4c(c3c12)CCCC4`, the growth is 36.9%.

Consider `CCCCC[C@@H]1C/C=C(\C)[C@@H](O)C(C)(C)C(=O)[C@@H](C)/C=C(\C)[C@@H]2C[C@H](O)C[C@](O)(CC(=O)O1)O2`, for which the growth was 11.8%.

In the case of `CCN(CC)CCOc1ccc(Nc2ncc3cc(-c4ccc(O)c(C#N)c4)c(=O)n(C)c3n2)cc1`, the growth was 87.6%.

Take `Cn1cc(-c2cc(N)n3nc(-c4cn(C)c5ncc(Br)cc45)cc3n2)c2cc(Br)cnc21`: the growth was -71.2% (active).

Take `CCCSc1nc(NCCc2c[nH]c3ccccc23)c(C#N)c(-c2ccc(F)cc2)n1`: the growth is 54.2%.
